Test results published in PubChem BioAssay AID651813 (National Center for Advancing Translational Sciences (NCATS), 2012).
Hit rate of the full screen: of about 2,100 compounds, about 1,100 (52%) were called active. Another 27% or so got no clear call; they are omitted. The set was probably picked from earlier hits. This is one part of the list. A number with no mark means an inactive call. Calls come from the whole dose curve; as a rule, active = well fitted inhibition curve with a large enough effect; inconclusive = small, poorly fitted or top-dose-only effect; inactive = no such curve, though single readings can be large or run the other way.

The molecules below were run against DNA dC->dU-editing enzyme APOBEC-3G (Homo sapiens) (UniProt Q9HC16) (assay: qHTS for inhibitors of Vif-A3G interactions: Cherry picks counterscreen). Conditions: HeLa A3G-eYFP + Vif (tagged APOBEC3G with the HIV-1 protein that degrades it), eYFP fluorescence, 24 h.
DNA dC->dU-editing enzyme APOBEC-3G (Homo sapiens), sequence (Q9HC16 whole entry, looked up): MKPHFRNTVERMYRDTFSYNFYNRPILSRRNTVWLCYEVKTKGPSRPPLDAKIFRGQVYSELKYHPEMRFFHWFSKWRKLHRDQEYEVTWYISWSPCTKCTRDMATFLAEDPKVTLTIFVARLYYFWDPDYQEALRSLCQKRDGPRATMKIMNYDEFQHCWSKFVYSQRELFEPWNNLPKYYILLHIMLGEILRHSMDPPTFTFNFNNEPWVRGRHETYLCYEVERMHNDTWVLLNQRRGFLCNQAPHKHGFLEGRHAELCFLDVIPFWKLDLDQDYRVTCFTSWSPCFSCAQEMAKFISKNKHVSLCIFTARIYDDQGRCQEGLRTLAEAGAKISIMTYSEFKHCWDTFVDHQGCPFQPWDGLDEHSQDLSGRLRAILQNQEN
Source text: The recent discovery and characterization of host restriction factors, which provide a potent defense to invading retroviruses, has provided new targets for antiviral drug development. APOBEC3G (A3G) and APOBEC3F (A3F) are potent cytidine deaminases that block HIV-1 replication; HIV-1 expresses the Vif protein, which counteracts A3G and A3F by binding to them and inducing their proteasomal degradation. The Vif-A3G and Vif-A3F interactions provide two potential targets for development of small molecules which can interfere with the ability of Vif to degrade A3G or A3F. […] To identify inhibitors that can interfere with Vif mediated degradation of A3G and A3F, we have developed Hela cell lines that stably express A3G or A3F tagged with eYFP at the C-terminal end (A3G-eYFP or A3F-eYFP, respectively) and Vif. In the absence of an inhibitor, Vif induces degradation of A3G-eYFP and A3F-eYFP, and the cells are not fluorescent. In the presence of an inhibitor, it is expected that Vif will be unable to degrade A3G-eYFP and/or A3F-eYFP, resulting in an increase in yellow fluorescence. In this counterscreen assay, Vif A3G was screened against the cherry picks ordered from the MLSMR. NIH Chemical Genomics Center [NCGC] NIH Molecular Libraries Probe Centers Network [MLPCN] MLPCN Grant: MH093245 Assay Submitter (PI): Vinay Pathak, National Cancer Institute
A3G-Vif cells were harvested from T225 flask and resuspended in phenol free OPTI-MEM medium with 5% FBS. Then 5 uL of 140,000 cells/mL resuspended cells was dispensed into each well of low base Aurora COC 1,536-well plates (black walled, clear bottom) using a Multidrop Combi dispenser. After overnight culture at 37 deg C with 5% CO2, a total of 23 nL of compounds at 5 selected concentrations from the NPC or positive control (2 mM stock of MG132) in DMSO was transferred to each well of the assay plate using a pintool (Kalypsys, San Diego, CA), and the plates were further incubated at 37 deg C with 5% CO2 for 24 hours. After that, the plates were measured on Acumen Explorer (TTP Lab Tech). The fluorescence was detected by 488 nm/Ex and […].
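Note: hits raise yellow fluorescence by blocking Vif-driven A3G-eYFP degradation; nearly all actives have a fitted effect of over 70% in size.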
Potency is the fitted concentration of half-maximal effect.
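Throughout, for max response: max response given as percent of control signal.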

| SMILES | Potency | max response [%] |
| --- | --- | --- |
| Cc1ccc2[nH]c(C)c(/C=C/c3cc[n+](C)cc3)c2c1 | 0.627 µM (active) |  |
| CN(C)c1ccc2nc3c(=O)[nH]c(=O)nc-3n(CC(O)C(O)C(O)CO)c2c1 (centres undefined) |  | 0.486 |
| O=C(N/N=C/c1c[nH]c2ccccc12)C1COc2ccccc2O1 (centres undefined) | 14 µM (active) |  |
| N#Cc1cc2ccccc2nc1SCC(=O)Nc1ccccc1N1CCOCC1 |  | -5.1 |
| COc1ccc(OC)c(NS(=O)(=O)c2ccc(Cl)s2)c1 | 12.5 µM (active) |  |
| CCCCN1C(=O)/C(=C/C=C2/CC(C)(C)CN2C)SC1=S |  | 54.7 |
| COc1ccccc1/C=N/NC(=O)c1cc2c(OC)c(OC)ccc2[nH]1 | 5.59 µM (active) |  |
| COc1ccc2c(c1)c1nc3ccccc3nc1n2Cc1ccc(OC(C)C)c(OC)c1 | 23.1 µM (active) |  |
| O=C(NCCC1=CCCCC1)C1CCC(CNc2nc(=S)[nH]c3ccccc23)CC1 (centres undefined) |  | -2.72 |
| COc1ccc(NC2=CC(=O)CC(c3ccccc3)C2)c(OC)c1 (centres undefined) | 11.2 µM (active) |  |
| COc1cc(Cl)c(C)cc1Nc1nc2ccccc2nc1NS(=O)(=O)c1ccccc1 | 20.6 µM (active) |  |
| Cc1cc(NC(=O)CSc2nc(-c3cccs3)nc3ccccc23)no1 | 3.53 µM (active) |  |
| COc1ccc(NC(=O)C2(C)Cc3c(-c4cccc(NC(C)=O)c4)ccnc3O2)cn1 (centres undefined) | 1.98 µM (active) |  |
| CCN1CCc2c(sc(NC(=O)c3ccc(S(=O)(=O)N(CC)c4ccccc4)cc3)c2C(N)=O)C1 | 5.59 µM (active) |  |
| CC1CC(C)CN(CC(=O)c2c[nH]c3ccccc23)C1 (centres undefined) | 18.4 µM (active) |  |
| O=C1S/C(=C/c2ccc(N3CCOCC3)o2)C(=O)N1Cc1c(F)cccc1Cl | 2.8 µM (active) |  |
| CCCOc1ccc(NC(=O)CC2C(=O)N(c3ccc(OCC)cc3)C(=S)N2C2CC2)cc1 (centres undefined) |  | -18.2 |
| N#C/C(=C/c1ccc(N2CCOCC2)o1)C(=O)NC1CCCCC1 | 16.4 µM (active) |  |
| C[n+]1ccc(/C=C/c2c[nH]c3ccc(F)cc23)cc1 | 5.8 µM (active) |  |
| O=[N+]([O-])c1ccc(N2CCN(Cc3ccccc3)CC2)c2c1no[n+]2[O-] | 12.5 µM (active) |  |

| SMILES | Potency | max response [%] |
| --- | --- | --- |
| C=C1C(=O)O[C@@H]2[C@H]1[C@@H](OC(=O)/C(C)=C/C)C/C(C)=C\C(=O)/C=C(\C)[C@@H]2O | 15.8 µM (active) |  |
| Nc1c(N(CCC2=CCCCC2)C(=O)c2ccc([N+](=O)[O-])o2)c(=O)[nH]c(=O)n1Cc1ccccc1 | 13 µM (active) |  |
| C=CCN1C(=O)c2cccc3c(N4CCCCC4)ccc(c23)C1=O | 18.4 µM (active) |  |
| O=C(/C=C/c1ccco1)NC(=S)Nc1cccc(-c2nc3ccccc3o2)c1 | 4.98 µM (active) |  |
| CCN(CC)c1ccc(/C=C/c2ccccn2)cc1 | 16.4 µM (active) |  |
| Cc1ccc(C(=O)NN(C)c2nc3ccccc3nc2C(F)(F)F)cc1 | 6.27 µM (active) |  |
| Cc1cccc(C)c1NC(=S)NC(C)CCc1ccccc1 (centres undefined) |  | -1.19 |
| O=C(NNc1ncc(C(F)(F)F)cc1Cl)c1c(Cl)cccc1Cl | 14 µM (active) |  |
| Cc1ccnc(NC(=O)Nc2ccc3c(c2)N(C)C(=O)CS3)c1 | 2.59 µM (active) |  |
| C=CCOC(=O)C1=C(C)NC(C)=C(C(=O)OCC=C)C1c1cn(-c2ccccc2)nc1-c1ccco1 |  | -22.7 |
| NNC(=O)c1oc2nc(-c3ccccc3)cc(-c3ccco3)c2c1N | 18.4 µM (active) |  |
| Cc1cc(C)c2nc(SCC(=O)N3CC(=O)Nc4ccccc43)c(C#N)cc2c1 | 1.4 µM (active) |  |
| COc1cccc(C(=O)Nc2ccc(N3CCCC3)cc2)c1 | 5.59 µM (active) |  |
| CC1(C)Cc2c(sc3ncnc(NNC(=S)NCc4ccccc4)c23)CO1 | 12.5 µM (active) |  |
| CCC(=C/c1sc2ccc3ccccc3c2[n+]1C)/C=C1\Sc2ccc3ccccc3c2N1C |  | -21.8 |
| COc1cccc(C(=O)Nc2ncc3c(n2)CC(c2ccc(OC)cc2OC)CC3=O)c1 (centres undefined) | 17.7 µM (active) |  |
| COc1ccccc1-c1c(C#N)c(N)nc2c1CCc1ccccc1-2 | 6.27 µM (active) |  |
| COC(=O)c1ccc(Oc2cc(C)nc(SC)n2)cc1 | 8.86 µM (active) |  |
| C(=Cc1c[nH]c2ccccc12)c1ccc2ccccc2n1 | 20.6 µM (active) |  |
| Cc1nnc(NC(=O)c2sc3nc(-c4cccs4)cc(C(F)(F)F)c3c2N)s1 | 2.59 µM (active) |  |

| SMILES | Potency | max response [%] |
| --- | --- | --- |
| N#C/C(=C\c1ccc(N2CCCCC2)o1)C(N)=O | 15.8 µM (active) |  |
| CCOC(=O)CCc1ccc(NC(=O)/C=C/c2ccc([N+](=O)[O-])o2)cc1 | 11.6 µM (active) |  |
| CCOc1cc(/C=C(/C#N)C(=O)Nc2ccc(O)cc2)cc(Br)c1O | 17.7 µM (active) |  |
| CC[N+](C)(C)c1ccc(/C=C/c2ccncc2)cc1 | 16.4 µM (active) |  |
| Cc1ccc(S(=O)(=O)c2cc3ccccc3oc2=Nc2ccc3c(c2)OCO3)cc1 |  | 12.1 |
| COC(=O)C1CCC(=O)N1C(c1ccc(OC)cc1)c1cc(OC)c(OC)c(OC)c1 (centres undefined) | 0.559 µM (active) |  |
| Cc1ccccc1OCCc1c(C)[nH]c(=S)[nH]c1=O | 2.5 µM (active) |  |
| CN(NC(=O)c1ccccc1)c1nc2ccccc2nc1C(F)(F)F | 3.53 µM (active) |  |
| COc1ccc2oc(=O)c(-c3nc4ccccc4o3)cc2c1 | 10.3 µM (active) |  |
| CCOc1ccc(NC(=O)N2CC=C(c3c[nH]c4ccccc34)CC2)cc1 | 18.4 µM (active) |  |
| COc1cccc(Cn2c(-c3nonc3N)nc3ccccc32)c1 | 1.25 µM (active) |  |
| CC1(C(=O)NCc2cccs2)Cc2c(-c3ccc(C(N)=O)cc3)ccnc2O1 (centres undefined) | 9.94 µM (active) |  |
| O=C(O)c1ccc(N/N=C/C(Br)=C/c2ccccc2)cc1 |  | 24.8 |
| COc1cc(/C=C2\COC/C(=C\c3ccc(O)c(OC)c3)C2=O)ccc1O | 8.86 µM (active) |  |
| Cc1cc(/C=C2\SC(=S)N(C)C2=O)c(C)n1-c1ccc(O)cc1 | 20.6 µM (active) |  |
| Oc1cccc(Nc2nc(O)c(/C=C3\C=Nc4ccccc43)s2)c1 | 20.6 µM (active) |  |
| CCOc1ccccc1C(=O)Nc1ccsc1C(=O)OC | 2.5 µM (active) |  |
| COc1ccc(/C=N/NC(=O)c2ccccc2Cl)cc1CSc1nc2ccccc2s1 | 3.14 µM (active) |  |
| NC(=O)CSc1nc2c(sc3ccccc32)c(=O)n1CCCC(=O)NCC1CCCO1 (centres undefined) |  | -5.1 |
